Test results from PubChem BioAssay AID1345085 (National Center for Advancing Translational Sciences (NCATS), 2018).
Results filed as inconclusive are left out. Active and inactive are the calls of the source. The call rests on the fitted dose curve; in most records, active means well fitted cell-killing curve with a large enough effect; inconclusive means small, poorly fitted or top-dose-only effect, or effect the other way; inactive means no such curve, though single readings can be large or run the other way.

Each compound was assayed on Tov-21-G (assay: Confirmatory qHTS for gynecologic anti-cancer compounds from libraries of approved drugs and bioactive compounds). Conditions: gynecologic cancer cell panel viability, ATPlite luminescence, 48 h; series mostly up to 57.7 µM.
In short: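 ATPlite luminescence read-out of cell viability; IC50 from 11-point 1:3 titrations, 57.5 uM to 0.977 nM, 48 h compound exposure at 37 C, 5% CO2. Cells seeded at 1,000/well 16 h before dosing.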
Further: nearly all actives have a fitted effect of over 55% in size.
Potency means the concentration at half of the fitted maximal effect.

Compound | Potency
CNC(=O)c1ccccc1Nc1nc(Nc2ccc(N3CCOCC3)cc2OC)ncc1Cl | 3.85 µM (active)
Nc1nc(=S)c2[nH]cnc2[nH]1 | inactive
CCCCc1nc2cc(/C=C/C(=O)NO)ccc2n1CCN(CC)CC | 3.06 µM (active)
CN(C)C1CCN(C(=O)c2ccc(NC(=O)Nc3nc(N4CCOCC4)nc(N4CCOCC4)n3)cc2)CC1 | 0.172 µM (active)
CCCCc1oc2ccccc2c1C(=O)c1cc(I)c(OCCN(CC)CC)c(I)c1 | 56.2 µM (active)
CN(C)C/C=C/C(=O)Nc1cc2c(Nc3ccc(F)c(Cl)c3)ncnc2cc1OC1CCOC1 (centres undefined) | 3.43 µM (active)
COc1cc(Nc2c(C#N)cnc3cc(OCCCN4CCN(C)CC4)c(OC)cc23)c(Cl)cc1Cl | 1.72 µM (active)
COc1ccc(OC)c(-c2nnc3ccc(-c4ccc(OC)c(O[C@@H]5CCOC5)c4)nn23)c1 | inactive
CCc1cccc(CC)c1NC(=O)N1Cc2[nH]nc(NC(=O)c3ccc(N4CCN(C)CC4)cc3)c2C1 | 2.73 µM (active)
CN(Cc1cnc2nc(N)nc(N)c2n1)c1ccc(C(=O)N[C@@H](CCC(=O)O)C(=O)O)cc1 | inactive
COc1ccccc1N1CCN(CC(O)COc2cccc3ccccc23)CC1 (centres undefined) | inactive
NCCOc1cc(C(=O)Nc2cc(OCCN)c3ccccc3n2)nc(C(=O)Nc2cc(OCCN)c3ccccc3n2)c1 | 24.3 µM (active)
CC(C)Nc1cc(-c2c[nH]c(C(=O)N[C@H](CO)c3cccc(Cl)c3)c2)c(Cl)cn1 | 24.3 µM (active)
CN1CCN(CCOc2cc(OC3CCOCC3)c3c(Nc4c(Cl)ccc5c4OCO5)ncnc3c2)CC1 | 0.243 µM (active)
